# In the library only some 2.4% were active in any assay of this set; here they are far more common.
# Pol beta inh = blocks human DNA polymerase beta activity. P06746. Pol beta primer extension/strand displacement, fluorescence kinetic. Potency, µM (series often up to 114 µM), for inactives: top-dose activity change, negative = inhibition, hits mostly inhibitors. actives 1.3% (n = 340,000); further: potency means the concentration at half of the fitted maximal effect; on the % scale 0 is the no-effect control and ±100 the full control effect
#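 Reaction started by 50 nM substrate onto compound-treated Pol beta (10 nM, 15 min preincubation, room temperature); plates read at 0 min and 10 min. Normalized concentration-effect data fitted by four-parameter Hill equation.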
# Pol iota inh = blocks human DNA polymerase iota activity; actives 1% (n = 390,000); Pol iota fluorescent replication assay, 10 min; Q9UNA4; Potency, µM (highest dose often 115 µM), for the others: top-dose activity, negative = inhibition, actives largely listed as inhibitors; further: potency means the concentration at half of the fitted maximal effect
# Target sequence (Q9UNA4 whole entry, looked up): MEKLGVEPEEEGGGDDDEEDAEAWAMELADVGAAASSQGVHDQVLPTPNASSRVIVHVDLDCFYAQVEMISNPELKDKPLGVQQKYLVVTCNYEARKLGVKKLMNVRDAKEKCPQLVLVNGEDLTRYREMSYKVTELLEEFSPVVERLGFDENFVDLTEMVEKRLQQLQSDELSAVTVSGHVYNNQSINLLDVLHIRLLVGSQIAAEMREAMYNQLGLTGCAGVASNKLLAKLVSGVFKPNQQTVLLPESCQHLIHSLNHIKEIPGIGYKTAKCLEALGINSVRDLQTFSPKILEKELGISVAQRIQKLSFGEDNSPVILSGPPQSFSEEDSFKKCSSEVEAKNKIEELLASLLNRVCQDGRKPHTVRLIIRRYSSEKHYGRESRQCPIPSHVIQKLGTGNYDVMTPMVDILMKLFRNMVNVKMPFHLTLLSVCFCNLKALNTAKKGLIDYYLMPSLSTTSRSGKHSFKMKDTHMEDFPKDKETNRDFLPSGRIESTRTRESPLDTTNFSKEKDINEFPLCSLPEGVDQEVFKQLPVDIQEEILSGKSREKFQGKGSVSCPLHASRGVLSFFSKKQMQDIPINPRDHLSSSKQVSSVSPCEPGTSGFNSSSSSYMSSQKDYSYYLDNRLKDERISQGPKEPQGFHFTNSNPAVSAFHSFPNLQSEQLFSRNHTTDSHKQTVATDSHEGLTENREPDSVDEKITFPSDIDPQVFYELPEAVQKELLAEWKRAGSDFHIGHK
#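 Fluorescent replication assay read twice, at 0 min and 10 min after adding 50 nM (final) substrate. Enzyme (10 nM) and compounds were first incubated 15 min at room temperature; enzyme-free buffer wells were negative controls.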
# Pol eta inh-1 = blocks human DNA polymerase eta activity; Q9Y253; recombinant Pol eta, fluorescent DNA replication assay; Potency, µM (top dose mostly 114 µM), for the others: at the top dose activity change, negative = inhibition, hits mostly inhibitors; actives 1.2% (n = 390,000); AID 588591; further: potency means the concentration at half of the fitted maximal effect; on the % scale 0 is the no-effect control and ±100 the full control effect
#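 Fluorescent replication assay: 50 nM final substrate added after a 15 min room-temperature compound preincubation with 10 nM enzyme. Signal taken at 0 min and again at 10 min.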
# WRN inhibitor = WRN helicase (human) inhibition. Q14191. WRN helicase unwinding, fluorescent forked duplex, kinetic. Potency, µM (doses to about 114 µM), inactives show at the highest dose activity change, negative = inhibition, usual class: inhibitors. actives 0.46% (n = 360,000); further: potency means the concentration at half of the fitted maximal effect; on the % scale 0 is the no-effect control and ±100 the full control effect; nearly all actives have a fitted effect of over 55% in size
#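 Fluorescence dequenching readout, ex 525 nm/em 598 nm, kinetic mode: forked duplex DNA (100 nM final) with adjacent fluorophore and quencher unwound by WRN (20 nM final) with 2 mM ATP. Compound preincubation 15 min, room temperature.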
# FEN1 inhibitor = inhibitors of human flap endonuclease 1. P39748. actives 0.35% (n = 390,000). Potency, µM (titrated, usually from 114 µM), for the others: at the highest dose activity change, negative = inhibition, usual class: inhibitors. Recombinant FEN1 flap cleavage, fluorescence, 15 min; further: potency means the concentration at half of the fitted maximal effect; on the % scale 0 is the no-effect control and ±100 the full control effect; nearly all actives have a fitted effect of over 65% in size
#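 Nuclease activity of 10 nM FEN1 was measured after 15 min of room-temperature exposure to titrated compounds, by adding 50 nM flap substrate and reading plates at 0 and 15 min.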
# Pol kappa inh-1 = blocks human DNA polymerase kappa activity; Q9UBT6; purified Pol kappa, fluorescent DNA synthesis assay, 10 min; Potency, µM (doses to about 107 µM), without a hit: at the highest dose activity, negative = inhibition, actives largely listed as inhibitors; actives 0.53% (n = 400,000); AID 588579; further: potency means the concentration at half of the fitted maximal effect; on the % scale 0 is the no-effect control and ±100 the full control effect
#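 Inhibition of 10 nM Pol kappa is measured by a fluorescent read-out at 0 and 10 min following addition of 50 nM substrate (final), with a 15-min room-temperature compound preincubation.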
# GALK inh confirm = galactokinase (human) inhibition, confirmation | shares compounds with Pol eta inh-1 | purified GALK, Kinase-Glo ATP depletion luminescence | Potency, µM (doses to about 115 µM), for the others: top-dose activity, negative = inhibition, usual class: inhibitors | actives 70% (n = 150) | AID 2015
# Redox cycling = counter-screen for GALK inhibitors: redox cycling H2O2 generation. shares compounds with Pol eta inh-1. Phenol red-HRP H2O2 redox cycling, absorbance 600 nm. Potency, µM (doses to about 115 µM), for the others: top-dose activity change, negative = H2O2 signal, hits mostly inhibitors. actives 40% (n = 150). AID 2035
# HEK293 tox = HEK-293 cytotoxicity, GALK inhibitor secondary; Potency, µM (top dose mostly 46.1 µM), for the others: at the highest dose activity change, negative = cytotoxicity, usual class: inhibitors; actives 10% (n = 170); shares compounds with Pol eta inh-1; AID 2547; HEK-293 viability, ATP luminescence (CellTiter-Glo), 24/48 h; further: potency means the concentration at half of the fitted maximal effect; on the % scale 0 is the no-effect control and ±100 the full control effect
# Pol kappa inh-2 = Pol kappa (human) inhibition, cherry-pick confirmation | shares compounds with Pol eta inh-1 | purified Pol-kappa, fluorescent strand-displacement substrate | Potency, µM, hits mostly inhibitors | actives 76% (n = 920); further: potency means the concentration at half of the fitted maximal effect
# Pol eta inh-2 = Pol eta (human) inhibition, cherry-pick confirmation | shares compounds with Pol eta inh-1 | Pol eta primer extension, TAMRA/BHQ fluorescence, 10 min | Potency, µM, hits mostly inhibitors | actives 64% (n = 2,600); further: potency means the concentration at half of the fitted maximal effect
# Starred values were filed as active, the others as inactive; ? = inconclusive; . = not tested or not shown; [ ] = dose if it differs, or a comment. The call rests on the fitted dose curve; in most records, active means well fitted curve in the direction sought with a large enough effect; inconclusive means small, poorly fitted or top-dose-only effect, or another doubt; inactive means no such curve, though single readings can be large; an effect the other way counts as inactive or inconclusive.
SMILES,Pol beta inh,Pol iota inh,Pol eta inh-1,WRN inhibitor,FEN1 inhibitor,Pol kappa inh-1,Pol eta inh-2,others
CC(O)c1cccc2cc(C(O)CNC(C)(C)C)oc12 (centres undefined),.,.,.,.,.,14%[60.1 µM],.,
Cc1sc2nc(SCC(=O)N3CC(C)OC(C)C3)n(C)c(=O)c2c1C (centres undefined),?,?,16µM*,-10%[11.6 µM],5%,-9%,?,
O=C(CSc1nc2ccccc2c2nc(-c3ccccc3)nn12)Nc1ccc(F)cc1,3%,43%,-8%,.,2%,-1%[60.1 µM],.,
CCc1cnc2c(c1SCC(=O)Nc1ccc(Cl)cc1)c(=O)n(C)c(=O)n2C,1%,?,-15%,.,18%,-14%[60.1 µM],.,
CCCCCC(=O)c1c(O)cc(OC)c(Cl)c1O,.,.,.,.,.,11%[60.1 µM],.,
CCN(CC)c1cc2c(cc1F)c(=O)c(S(=O)(=O)c1ccc(OC)cc1)cn2Cc1ccccc1,-4%,-8%,-2%,.,10%,-7%,.,
O=C(O)c1cccc(N2CCCC2)c1,2%,?,?,-9%[57.1 µM],6%,-14%,76*,
O=[N+]([O-])c1cc(Br)c(O)c(/C=N/Nc2nnnn2-c2cccc3ccccc23)c1,?,-19%,71µM*,?,?,-21%,.,GALK inh confirm=30µM*;Redox cycling=-2%;HEK293 tox=-1%
COc1ccc(NC(=O)c2ccccc2NS(=O)(=O)c2ccc(C)cc2)c([N+](=O)[O-])c1,24%,-16%,-18%,-4%,0%,-20%,.,
O=C(COc1ccc(F)cc1)Nc1nc(-c2cccnc2)cs1,.,.,35µM*,-16%,.,.,?,
Cc1noc(Cn2c(=O)c3cc4c(cc3n(CC(=O)Nc3ccccc3F)c2=O)OCO4)n1,21%,6%,-5%,.,0%,-2%,.,
Cc1c(C(=O)O)sc2nc(CSc3nnc(-c4ccc(F)cc4)n3C)[nH]c(=O)c12,1%,?,35µM*,?,-7%,-30%,?,
CCc1ccc(NS(=O)(=O)c2cc(OC)ccc2OC)cc1,-2%,20%,-19%,-4%,4%,-9%[60.1 µM],.,
O=C(O)c1cccc(NS(=O)(=O)c2ccc(-c3ccc(S(=O)(=O)Nc4cccc(C(=O)O)c4)cc3)cc2)c1,?,?,?,-9%,?,50µM*,?,Pol kappa inh-2=21*
O=C1SC(SCc2ccccc2Cl)=N/C1=C\c1ccc(C(=O)O)cc1,?,?,50µM*,-18%[11.6 µM],?,-40%,?,
O=C1CSC(=S)N1N=Cc1ccc(Cl)s1,.,14µM*,?,20µM*,-23%,?,54*,Pol kappa inh-2=17*
CCN(Cc1ccccc1)C(=O)c1cc(-c2ccccc2)n[nH]1,1%,34%,-9%,.,-11%,-26%,.,
COc1ccc(NC(=O)c2oc3ccccc3c2NC(=O)Cc2cccs2)c(OC)c1,11%,34%,-8%,.,4%,-3%,.,
O=C(Nc1ccc(S(=O)(=O)Nc2nccs2)cc1)c1ccc(=O)[nH]c1,50µM*,?,20µM*,?,-26%,?,43*,Pol kappa inh-2=67*
COc1ccc(N/N=C(/C#N)S(=O)(=O)c2nsc(C)c2C#N)cc1,-2%,6%,0%,-7%,-7%,-12%,.,GALK inh confirm=?;Redox cycling=8%;HEK293 tox=11%
Cc1cccc(-c2nc3nc(C)cc(NC(C)c4ccccc4)n3n2)c1 (centres undefined),-9%,25%,-15%,.,-5%,1%[60.1 µM],.,
COc1ccc(-c2nn(CCC(=O)O)cc2/C=C2\SC(N)=NC2=O)cc1OC,-1%,-21%,10µM*,-5%[11.6 µM],0%,?,43*,
Cc1ccc(/C=C/C(=O)OCC(=O)c2ccc3c(c2)NC(=O)CO3)o1,.,4%,-3%,-6%,-16%,3%,.,
CCCCNC(=O)c1ccc2nc(-c3ccco3)c(-c3ccco3)nc2c1,20µM*,?,14µM*,79µM*,40µM*,8.9µM*,?,Pol kappa inh-2=21*
NC(=O)C(CC(=O)O)NC(=O)[C@@H]1CCOc2c(I)cc([N+](=O)[O-])cc2C(=O)N[C@@H](CO)C(=O)N[C@@H](Cc2ccc(O)cc2)C(=O)N1 (some centres undefined),0%,?,20µM*,-30%[57.1 µM],?,35µM*,30*,
SMILES,Pol beta inh,Pol iota inh,Pol eta inh-1,WRN inhibitor,FEN1 inhibitor,Pol kappa inh-1,Pol eta inh-2,others
CC(=O)c1cccc(-c2ccc3c(=O)[nH]c(Nc4ccccc4)cc3c2)c1,.,?,20µM*,-19%[57.1 µM],1%,?,76*,
O=C(Cc1ccc(NC(=O)N2CCCCc3ccccc32)cc1)Nc1ccccc1Br,-15%,-6%,-14%,.,-4%,-2%,.,
CSc1ccc(/C=C2/C(=N)N3N=C(CC(=O)N4CCCC4)SC3=NC2=O)cc1,7%,79µM*,40µM*,5%[11.6 µM],-11%,?,?,
CN(C)c1ccc(NC(=O)Cn2cc(S(=O)(=O)Cc3ccccc3Cl)c3ccccc32)cc1,12%,49%,.,.,-9%,-12%,.,
N[C@H](C(=O)N[C@@H]1C(=O)N2C(C(=O)O)=C(Cl)CS[C@@H]12)c1ccccc1,.,.,.,.,.,-8%[12 µM],.,
O=c1[nH]c(/C=C/c2ccc(Cl)cc2Cl)c([N+](=O)[O-])c(=O)[nH]1,32µM*,50µM*,20µM*,-32%,4%,-14%,76*,
CCCOC(=O)c1cc(-c2ccc(C=O)o2)ccc1Cl,23%,-10%,-11%,-22%,-19%,-3%,.,
Cc1cccc(N2CC(C(=O)Nc3nnc(SCC(=O)Nc4nccs4)s3)CC2=O)c1 (centres undefined),?,-9%,?,-16%[57.1 µM],-1%,-26%,.,
